{"source": "ChEMBL document CHEMBL4513216", "about": "“Probing the Open Global Health Chemical Diversity Library for Multistage-Active Starting Points for Next-Generation Antimalarials” (ACS Infect Dis, 2020)", "note": "Hit rate of the full screen: of about 65,000 compounds, about 2,100 (3.2%) showed an effect of 50% or more. The median lay at about -52%. The entries come from a sample that favours strong results as a whole.", "data": [{"system": "Plasmodium falciparum", "assay": "Screen against P. falciparum Asexual Blood Stage (ABS), at 5uM", "format": "functional, Dd2", "conditions": "tested at 5 uM", "units": {"INHIBITION": "%"}, "values": [{"compound": "CC(C)N1CCOCC2(CN(Cc3ccccn3)CCO2)C1", "note": "(configuration not stated)", "INHIBITION": -62.4}, {"compound": "CC(C)NC(=O)C1(Cc2ccccc2-c2ccccc2)CCCNC1", "note": "(configuration not stated)", "INHIBITION": 76.7}, {"compound": "Cn1cc(CN2CCCC(CCc3ccc(F)cc3)C2)cn1", "note": "(configuration not stated)", "INHIBITION": 74.7}, {"compound": "Cc1nc(CN2C[C@@H]3OCCN(c4ncc(F)cn4)[C@@H]3C2)cs1", "INHIBITION": 52}, {"compound": "Cc1nccc([C@@H]2C[C@@H]3CCN(Cc4ccco4)C[C@H]3O2)n1", "INHIBITION": -17.2}, {"compound": "O=C1CO[C@@H]2CN(Cc3cccnc3)C[C@H]2N1Cc1ccncc1", "INHIBITION": -6.5}, {"compound": "CC(C)n1ccnc1C1CCCN(c2ccnc3ccccc23)C1", "note": "(configuration not stated)", "INHIBITION": 84}, {"compound": "COc1ccc(-c2ccccc2CCN)c(OC)c1OC", "INHIBITION": 81.8}, {"compound": "COc1ccc(CNC(C)c2ccccc2Cl)c(OC)c1OC", "note": "(configuration not stated)", "INHIBITION": 75.6}, {"compound": "C[C@@H]1CN(Cc2cccnc2)C[C@]1(C)O", "INHIBITION": -61.6}, {"compound": "Cc1cnc(N2CC[C@H]3[C@H](C[C@@H](CN(C)C)N3C)C2)nc1", "INHIBITION": -51.8}, {"compound": "Cc1cccc(CN2CCC3(CCN(c4ncccn4)CC3)C2=O)c1", "INHIBITION": 76}, {"compound": "CN(C)[C@@H]1CCN(C(=O)Cc2ccc(F)cc2)[C@H]1Cc1cnn(C)c1", "INHIBITION": -2.98}, {"compound": "CCc1noc(C(C)N2CCNCC2)n1", "note": "(configuration not stated)", "INHIBITION": -31.4}, {"compound": "COc1ccc(C(=O)C2CCCN(Cc3ccncc3)C2)c(OC)c1", "note": "(configuration not stated)", "INHIBITION": -17.9}, {"compound": "Cc1cc(N(C)CCOc2ccccc2F)nc(N)n1", "INHIBITION": 85.3}, {"compound": "COC(=O)N1CCC(Nc2ccc(C#N)c(Cl)c2)C1", "note": "(configuration not stated)", "INHIBITION": 22.4}, {"compound": "COC[C@@H]1CCC[C@]12CN(Cc1cccc(C)n1)CCO2", "INHIBITION": -26.8}, {"compound": "c1c[nH]c2nc(C3CCNCC3)nc-2c1", "INHIBITION": -162}, {"compound": "CC[C@H]1CN2CC[C@H]1C[C@@H]2CNC(=O)Nc1cc(OC)cc(OC)c1", "INHIBITION": 63.8}, {"compound": "O[C@]12CCNC[C@H]1CN(c1ccnc3ccccc13)CC2", "INHIBITION": 92}, {"compound": "Cc1nocc1C(=O)N1CCOC2(COCCN(C(C)C)C2)C1", "note": "(configuration not stated)", "INHIBITION": -62.3}, {"compound": "CC(C)(C)c1cn2c(n1)C(CNCc1cnn3ccccc13)CCC2", "note": "(configuration not stated)", "INHIBITION": 80}, {"compound": "O=C1OCCC1N1CCN(C(=O)Cc2c[nH]c3ccccc23)CC1", "note": "(configuration not stated)", "INHIBITION": -131}, {"compound": "Cc1cc(CN2C[C@@H]3COC[C@]3(CN(C)C)C2)no1", "INHIBITION": -59}, {"compound": "CN(Cc1nc(C2CC2)no1)C(=O)CN1CC(c2ccccc2)CC1=O", "note": "(configuration not stated)", "INHIBITION": -52.4}, {"compound": "O=C(c1ccc2c(c1)COC2)N1CCC(Nc2ccccc2)CC1", "INHIBITION": -162}, {"compound": "CCS(=O)(=O)c1nnc([C@@H](N)Cc2ccccc2)o1", "INHIBITION": -131}, {"compound": "CC(=O)C1(c2ccccc2)CCN(C(=O)c2ccc3nnnn3c2)CC1", "INHIBITION": -106}, {"compound": "CN(C)C(=O)CN1CCC2(CCCN(Cc3cccnc3)C2)C1=O", "note": "(configuration not stated)", "INHIBITION": -34}, {"compound": "COc1ncc(-c2cc(NC3CCCC3)nc3[nH]ccc23)c(OC)n1", "INHIBITION": 74}, {"compound": "CCc1nccn1CCNC1CCN(c2nc3ccc(Cl)cc3s2)CC1", "INHIBITION": 85.7}, {"compound": "Cc1noc(C)c1CN1CCO[C@H]2CN(Cc3cccnc3)C[C@H]21", "INHIBITION": 0.607}, {"compound": "O=C(NC[C@]12COC[C@H]1CN(Cc1ccncc1)C2)c1ccno1", "INHIBITION": -67.3}, {"compound": "Cn1cc(CN2C[C@H]3CN(c4cncnc4)C(=O)[C@H]3C2)cn1", "INHIBITION": -44.8}, {"compound": "CC[C@H]1CN2CC[C@H]1C[C@@H]2CNCc1ccc2c(c1)OCO2", "INHIBITION": 60.9}, {"compound": "c1ccc(C(Cn2cnnc2)N2CCOCC2)nc1", "note": "(configuration not stated)", "INHIBITION": -29.3}, {"compound": "COCCn1cc(C(=O)Nc2nc3c(s2)CCC3)c2ccccc21", "INHIBITION": -78.7}, {"compound": "CN1CCN(c2ccc(NC(=O)c3cccs3)c(C(F)(F)F)c2)CC1", "INHIBITION": 73.6}, {"compound": "CCN1CCN(c2ccc(F)cc2C(C)NCc2ccncc2)CC1", "note": "(configuration not stated)", "INHIBITION": 72.4}, {"compound": "CN(CCc1ccc(F)cc1)Cc1nc2c(cnn2C)c(=O)[nH]1", "INHIBITION": -97.7}, {"compound": "NC(=O)N1CC2(CCNCC2)c2cc(Cl)ccc21", "INHIBITION": -61}, {"compound": "Cc1cnc(N2CCN(C)c3ncccc3C2)nc1", "INHIBITION": -91.5}, {"compound": "CCN1C[C@@H]2[C@@H](OC)CCN(S(=O)(=O)c3cccnc3)[C@@H]2C1", "INHIBITION": -17.9}, {"compound": "O=C(COc1coc(CN2CCCC2)cc1=O)Nc1cc(Cl)ccc1Cl", "INHIBITION": 80.6}, {"compound": "O=C(N1CCOCC1)[C@@]12CCO[C@@H]1CCN(Cc1ccncc1)C2", "INHIBITION": -39.7}, {"compound": "Cn1ccnc1CN1CCN2C[C@H](OCc3cccnc3)C[C@H]2C1", "INHIBITION": -52.6}, {"compound": "Cn1cc(CN2C[C@@H]3CCC[C@@H](OCc4cccnc4)[C@@H]3C2)cn1", "INHIBITION": -74.7}, {"compound": "COc1cc(CNCC(O)c2ccc(C)cc2)cc2c1OCO2", "note": "(configuration not stated)", "INHIBITION": 74}, {"compound": "CC(C)C[C@H](N)COc1cccc(F)c1Oc1cccc(Cl)c1", "INHIBITION": 85.5}, {"compound": "O=C(N[C@H]1COC[C@@H]1N1CCCC1)c1c[nH]nc1C1CCCCC1", "INHIBITION": -18.2}, {"compound": "COc1cc(OC)c(C2Nc3cc(Cl)ccc3C3=NCCN32)cc1OC", "note": "(configuration not stated)", "INHIBITION": 81.7}]}]}
